Screens: PubChem, National Center for Advancing Translational Sciences (NCATS)
Most compounds without a hit are left out; they make up all but 5.4% or so of the library.
Marburg entry inh – Marburg virus entry inhibition; Marburg virus pseudotyped entry inhibition, cell reporter; Potency, µM (titrated, usually from 37.8 µM), usual class: inhibitors; actives 1.8% (n = 300,000); calls by dose curve; tested in HEK293 cells
VACV mCherry inh – vaccinia inhibition (mCherry reporter). Vaccinia virus mCherry reporter infection, fluorescence. Potency, µM (doses to about 36.5 µM), usual class: inhibitors. actives 0.63% (n = 310,000); calls by dose curve; tested in A549 cells; note: nearly all actives have a fitted effect of over 35% in size
FMDV antiviral – antivirals against foot and mouth disease virus; actives 1.2% (n = 410,000); Potency, µM (doses to about 57.9 µM), most hits filed as inhibitors; FMDV antiviral cell-based qHTS; calls by dose curve; tested in HEK293T cells; note: read-out not given here; nearly all actives have a fitted effect of over 45% in size
LASV entry inh – blocks Lassa virus binding to or entry into cells; Potency, µM (series often up to 37.9 µM), actives largely listed as inhibitors; actives 1.2% (n = 300,000); AID 540256; Lassa virus pseudotype entry inhibition, cell reporter; calls by dose curve; tested in HEK293 cells; note: nearly all actives have a fitted effect of over 50% in size
VACV Venus inh – vaccinia inhibition (Venus reporter); Vaccinia virus Venus reporter expression, fluorescence; Potency, µM (doses to about 36.5 µM), actives largely listed as inhibitors; actives 0.46% (n = 330,000); calls by dose curve; tested in A549 cells; note: nearly all actives have a fitted effect of over 30% in size
Sm TGR inh – inhibitors of Schistosoma mansoni thioredoxin glutathione reductase | Q962Y6 | purified TGR, DTNB reduction, TNB absorbance 405 nm | Potency, µM (top dose mostly 114 µM), usual class: inhibitors | actives 3% (n = 360,000); active = well fitted inhibition curve with a large enough effect; inconclusive = small, poorly fitted or top-dose-only effect; inactive = no such curve, though single readings can be large or run the other way; note: nearly all actives have a fitted effect of over 60% in size
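Kinetic colorimetric format: TGR-catalysed, NADPH-driven DTNB reduction monitored via TNB absorbance. Enzyme dispensed at 20 nM; compound exposure 15 min at room temperature before reaction start.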
Numbers stand for hits; i = inactive; ? = inconclusive; nt = not tested or not shown; [ ] = remark or other dose.

SMILES	Marburg entry inh	VACV mCherry inh	FMDV antiviral	LASV entry inh	VACV Venus inh	Sm TGR inh
Cc1cc(C)c(NC(=O)CSc2cn(CC(=O)N3CCOCC3)c3ccccc23)c(C)c1	nt	i	i	i	i	i
O=C(c1ccccc1)c1c[nH]c(C(=O)NNc2cccc(Cl)n2)c1	i	i	i	i	i	i
Cc1cc(C)cc(NC(=O)c2cc(C)n(Cc3cccs3)c2C)c1	?	i	i	i	i	39.8µM
O=c1c2ccccc2oc2ccc(C#CC3(O)CCCCC3)cc12	nt	i	32µM	nt	i	nt
O=C(O)/C=C/c1nc(-c2ccccc2)n2ccccc12	?	i	i	i	i	2.51µM
CN(Cc1cccc2ncccc12)C(=O)c1cnn(-c2ncc3c(n2)-c2ccccc2CC3)c1C1CC1	nt	i	28.2µM	nt	?	nt
Cc1ccccc1OCC(=O)Nc1ccc(N2CCOCC2)cc1N1CCOCC1	nt	nt	i	nt	nt	i
CCOc1ccc2nc(NC(=O)c3ccc(C)o3)sc2c1	?	i	i	8.9µM	i	nt
COc1ccc(-c2cc(N)n(S(=O)(=O)c3c(F)c(F)c(F)c(F)c3F)n2)cc1OC	2.31µM	nt	?	?	nt	2.51µM
C/C(Cl)=C\Cn1c(O)c(N=NC(N)=S)c2ccccc21	10µM	0.316µM	?	i	?	i
CC[C@@]1(C)Cc2c(sc3c2c(=O)n(C)c2nnc(SCc4ccc5c(c4)OCO5)n32)CO1	i	nt	nt	nt	nt	nt
O=C(N/N=C1\CCc2ccccc21)c1ccccc1O	5µM	i	i	?	i	i
Cc1cc(C)nc(Sc2ccc([N+](=O)[O-])cc2[N+](=O)[O-])n1	?	i	7.08µM	?	i	i
O=C(NCc1ccco1)c1ccc(S(=O)(=O)N2CCCCC2)cc1	nt	i	i	nt	i	i
CCCCNC(=O)Cn1c(=O)cc(C)c2c(C)nn(-c3cccc(Cl)c3C)c21	nt	i	i	?	i	?
Cc1ccc(CN(Cc2cc3cc4c(cc3[nH]c2=O)OCCO4)Cc2nnnn2Cc2ccco2)cc1	?	nt	i	?	nt	11µM
C/C=C(\C)C(=O)NCCN1C2=NC[C@H](C)N2C[C@@H]1Cc1ccc(OC)cc1	nt	i	i	nt	i	i
O=C(N/N=C/c1cc(Br)ccc1O)c1ccncc1	2.82µM	?	i	?	i	i
Cc1onc(-c2ccccc2)c1C(=O)Nc1nc(-c2ccc(F)c(F)c2)cs1	i	i	i	i	i	i
C[C@H]1CC[C@H]2C(=O)N(Cc3ccccc3)C[C@@H](O)CN2[C@H]1c1cccc(Br)c1	i	nt	nt	?	nt	nt
COc1ccc2oc(-c3ccc(C)c(NC(=O)c4cccnc4)c3)nc2c1	nt	i	i	i	i	i
CCc1ccc(CN2C(=O)c3ccccc3C2C(=O)NC2CCCCCC2)cc1 (configuration not stated)	i	i	i	i	i	i
N#C/C(=C/c1ccc(N2CCOCC2)o1)c1ccc(Br)cc1	i	nt	i	i	i	2µM
CC[n+]1c(C)n(C)c2cc(S(=O)(=O)N(C)C)ccc21	i	i	i	i	i	50µM
Cc1nn(C)c2c1c(C(F)(F)F)cc(=O)n2C(C)C(=O)Nc1ccccc1F (configuration not stated)	nt	i	?	i	i	i
SMILES	Marburg entry inh	VACV mCherry inh	FMDV antiviral	LASV entry inh	VACV Venus inh	Sm TGR inh
CCc1cccc(N=c2c([N+](=O)[O-])nn(-c3ccc4c(c3)OCCO4)n2O)c1	?	i	?	?	i	?
O=CN1CCN(C2CC(=O)N(c3ccc(Br)cc3)C2=O)CC1 (configuration not stated)	i	nt	i	i	i	?
O=C(O)CCc1ccc(-c2cccs2)n1NC(=O)c1ccc(Cl)cc1Cl	i	nt	i	i	nt	i
COCCOC(=O)c1[nH]c2c(c1C)C(=O)CC(c1ccccc1)C2 (configuration not stated)	i	nt	?	?	?	i
O=C(NCC(c1ccco1)N1CCc2ccccc21)c1cccc([N+](=O)[O-])c1 (configuration not stated)	?	?	i	5.6µM	i	i
C[S+](=O)([O-])c1sc(C(=O)NC(=S)NC2CCC(OC(F)(F)F)CC2)c2c1C=CCC2 (configuration not stated)	i	nt	nt	nt	nt	nt
Cc1ccc(C(=O)Nc2ccc3c(c2)CCC3)cc1	?	nt	i	16.4µM	nt	nt
COc1cccc(CSc2nc3n(n2)C(CC(C)C)C(C(=O)Nc2ccccc2OC)=C(C)N3)c1 (configuration not stated)	nt	i	i	i	i	i
COc1ccc(NC(=S)NCCc2ccccc2)c(OC)c1	i	nt	i	i	nt	i
CC(C)(C)C(=O)Cn1ncc(Cl)c(Cl)c1=O	nt	nt	?	nt	nt	39.8µM
